Screening data: PubChem BioAssay, several laboratories
CSC inhib = cancer stem cell inhibition; 300,000 compounds, 1.1% hits; inhibition, % at 7.5 µM; cancer stem cell-like cells viability, luminescence; AID 2717; in the data active means inhibition above about 75%; inconclusive means no clear call, values can overlap the other calls; tested in HMLE shEcad cells
MPTP block = permeability transition pore inhibition; isolated mouse mitochondria, Ca2+ swelling absorbance, 30 min; inhibition, % at 10 µM; 360,000 compounds, 1.4% hits; AID 602449;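 active means inhibition of 50% or more, scaled per plate between neutral and stimulator controls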
Calb FLC = C. albicans growth modulation with fluconazole; growth inhibition, % (concentration not given with the values); 300,000 compounds, 0.57% hits; C. albicans CaCi-2 (fluconazole-resistant clinical isolate) + fluconazole, Alamar Blue growth, 48 h;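 active means growth inhibition above about 58% in most replicates, limit read from the data, passing the limit was not always enough; inconclusive means exactly half the replicates above a set limit; inactive means most replicates below a set limit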;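 further: all wells also contain fluconazole at 8 µg/ml as a sub-toxic cotreatment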
Mdm2 MdmX PPI = disrupts the human Mdm2-MdmX interaction. O15151+Q00987. SaOS-2 split-luciferase Mdm2/MdmX complementation, luminescence. inhibition, % at 8 µM. 330,000 compounds, 3% hits. AID 485346;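 active means inhibition of at least 50% at 8 µM in the primary screen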
Target sequence (O15151 whole entry, looked up): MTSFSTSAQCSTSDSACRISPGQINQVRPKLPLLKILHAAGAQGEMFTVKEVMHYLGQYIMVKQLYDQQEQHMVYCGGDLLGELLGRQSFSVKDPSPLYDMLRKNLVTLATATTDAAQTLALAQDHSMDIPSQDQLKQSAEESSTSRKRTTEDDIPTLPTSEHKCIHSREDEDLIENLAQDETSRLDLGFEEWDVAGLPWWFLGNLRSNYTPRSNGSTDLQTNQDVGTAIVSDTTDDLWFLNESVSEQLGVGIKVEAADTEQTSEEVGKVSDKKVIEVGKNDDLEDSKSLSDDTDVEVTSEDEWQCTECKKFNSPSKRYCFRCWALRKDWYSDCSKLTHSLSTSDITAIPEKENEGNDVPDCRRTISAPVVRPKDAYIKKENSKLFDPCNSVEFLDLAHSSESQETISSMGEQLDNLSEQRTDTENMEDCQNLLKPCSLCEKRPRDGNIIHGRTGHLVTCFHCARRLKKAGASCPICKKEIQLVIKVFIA
Target sequence (Q00987 whole entry, looked up): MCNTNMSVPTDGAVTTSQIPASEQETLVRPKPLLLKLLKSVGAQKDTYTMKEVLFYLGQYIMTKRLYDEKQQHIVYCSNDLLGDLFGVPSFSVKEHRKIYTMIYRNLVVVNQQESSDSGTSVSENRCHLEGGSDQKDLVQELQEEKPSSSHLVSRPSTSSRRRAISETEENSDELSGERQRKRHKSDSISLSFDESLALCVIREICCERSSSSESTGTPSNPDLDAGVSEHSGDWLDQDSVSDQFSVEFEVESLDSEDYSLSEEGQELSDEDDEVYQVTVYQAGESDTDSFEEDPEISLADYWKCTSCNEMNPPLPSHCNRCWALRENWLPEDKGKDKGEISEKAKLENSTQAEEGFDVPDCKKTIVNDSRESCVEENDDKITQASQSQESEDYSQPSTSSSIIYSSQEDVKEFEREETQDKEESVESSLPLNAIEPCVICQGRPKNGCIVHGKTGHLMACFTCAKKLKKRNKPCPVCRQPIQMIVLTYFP
Beta cell apopt = blocks beta cell apoptosis | INS-1E cytokine-induced death, ATP luminescence, 48 h; percent of positive-control rescue, neutral wells zero | protection from apoptosis, % (no concentration beside the values) | 300,000 compounds, 0.8% hits;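 active means Every replicate reaches about 75%, or at least half do and their mean reaches it too, limit read from the data; inconclusive means At least half of replicates reach the limit but their mean does not; inactive means Under half of replicates reach the limit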;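 further: higher means more ATP so stronger rescue from cytokine killing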
Mdm2-MdmX conf = confirmation of human Mdm2/MdmX interaction inhibitors; shares compounds with Mdm2 MdmX PPI; Mdm2-MdmX binding, luminescent assay; inhibition, % at 8 µM; 10,000 compounds, 55% hits; AID 489028; in the data active means inhibition above about 40%
Full FLuc ctr = full-length luciferase inhibition in Mdm2/MdmX counter-screen | shares compounds with Mdm2 MdmX PPI | SaOS-2 full-length luciferase counterscreen, luminescence | inhibition, % at 8 µM | 6,200 compounds, 77% hits;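 active means mean inhibition at 8 µM reaching about 37%, which flags the compound as non-specific, limit read from the data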;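 further: p53-null SaOS-2 cells with luciferase driven by a doxycycline-inducible promoter; compound on cells about two nights before reading with doxycycline added after day one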
MPTP counter = membrane potential counter-screen of mitochondrial pore inhibitors; shares compounds with MPTP block; isolated mitochondria, Rhodamine 123 fluorescence; inhibition, % at 10 µM; 5,000 compounds, 78% hits; AID 624504; in the data active means inhibition above about 22%
MPTP abs DR = dose response confirmation of mitochondrial permeability transition pore inhibitors | shares compounds with MPTP block | isolated mitochondria swelling, absorbance | IC50, µM | 780 compounds, 58% hits | AID 651561; in the data active means IC50 below about 20 µM
MPTP cs DR = active in counter-screen for permeability transition pore inhibitors; isolated mitochondria counterscreen, fluorescence read-out; 780 compounds, 49% hits; IC50, µM; shares compounds with MPTP block; in the data active means IC50 below about 80 µM
Each line names hits and unclear results; the compound was inactive in the other large screens (follow-up assays come after a bar, where shown). Sampled rows, rich in hits. Any-hit rate of the full collection: about 4.8%.

COc1ccc([C@H]2CC(=O)C[C@@H](CCn3nnc4ccccc43)O2)cc1	none (no result: CSC inhib, Calb FLC, Mdm2 MdmX PPI, Beta cell apopt)
O=C(Nc1ccc(Cl)cc1)C1CCC(=O)N1Cc1ccccc1Cl (configuration not stated)	none (no result: Beta cell apopt)
Cc1n[nH]c(C)c1CCCCOc1ccccc1F	none
CCN(Cc1ccccc1)S(=O)(=O)c1ccc(C(=O)N(CCCN(C)C)c2nc3cc(OC)ccc3s2)cc1	MPTP block 65, Mdm2 MdmX PPI 50 | Mdm2-MdmX conf inactive | MPTP counter inactive | MPTP abs DR inactive | MPTP cs DR 30
O=C(NC(NC(=S)Nc1ccc(Cl)c(Cl)c1)C(Cl)(Cl)Cl)c1ccco1 (configuration not stated)	MPTP block 99.8, Mdm2 MdmX PPI 58.8 | Mdm2-MdmX conf inactive | Full FLuc ctr 74.4 | MPTP counter 99.9
CCN(Cc1ccccc1)S(=O)(=O)c1ccc(C(=O)N(CCCN(C)C)c2nc3cc4c(cc3s2)OCCO4)cc1	MPTP block 59, Mdm2 MdmX PPI 78 (no result: Beta cell apopt) | Mdm2-MdmX conf inactive | Full FLuc ctr 77 | MPTP counter inactive
Cc1ccc(C)c(OCCCN2CCNCC2)c1	none
Cc1c(C)n(CCN(C)C)c2ccc(C(=O)OCCN(C)C)cc12	none (no result: Mdm2 MdmX PPI)
N=C1S/C(=C\c2cccc3ccccc23)C(=O)N1c1ccc(F)cc1	CSC inhib 97.2, MPTP block 93.6, Mdm2 MdmX PPI 55.7 | Mdm2-MdmX conf 48.6 | Full FLuc ctr 61.9 | MPTP counter 20.2
COc1ccc2sc(N(CCCN(C)C)C(=O)c3ccc(S(=O)(=O)N4CCCc5ccccc54)cc3)nc2c1	MPTP block 86, Mdm2 MdmX PPI 80 (no result: Beta cell apopt) | Mdm2-MdmX conf 44 | Full FLuc ctr 64 | MPTP counter inactive
O=S1(=O)CC(N2CCN(c3ccccn3)CC2)CN1Cc1ccccc1 (configuration not stated)	none (no result: CSC inhib, Calb FLC, Mdm2 MdmX PPI, Beta cell apopt)
O=C(NC1CCCC1)C1C(c2ccc(C(F)(F)F)cc2)=Nc2ccccc2N1C(=O)c1ccccc1 (configuration not stated)	none (no result: CSC inhib, Calb FLC, Mdm2 MdmX PPI, Beta cell apopt)
O=C1Nc2cc(C(=O)NCCN3CCCCCC3)ccc2S/C1=C\c1ccccc1	MPTP block 76, Mdm2 MdmX PPI 81 | Mdm2-MdmX conf inactive | MPTP counter inactive
CCOc1ccc(NS(=O)(=O)c2cc(NC(=O)c3cccc(C)c3)ccc2Cl)cc1	MPTP block 89, Mdm2 MdmX PPI 51 | Mdm2-MdmX conf 46 | Full FLuc ctr 79 | MPTP counter 41
CC(=O)N1CCc2cc(S(=O)(=O)C(C)CC(=O)Nc3ccc(OC(F)(F)F)cc3)ccc21 (configuration not stated)	none
Cc1ccc(NC(=O)c2ccc(Nc3c([N+](=O)[O-])cc([N+](=O)[O-])cc3[N+](=O)[O-])cc2)cc1	MPTP block 96, Mdm2 MdmX PPI 79 | Mdm2-MdmX conf inactive | MPTP counter 74
O=C(/C(N=Nc1cccc([N+](=O)[O-])c1)=C(/O)c1ccc(Br)cc1)C(F)(F)F	CSC inhib 99.0, MPTP block 78.5, Mdm2 MdmX PPI 96.1, Beta cell apopt 105.0 | Mdm2-MdmX conf 87.9 | Full FLuc ctr inactive | MPTP counter 62.5
Cc1cc(/C=N/n2c(COc3ccccc3)nc3ccccc3c2=O)c(O)c([N+](=O)[O-])c1	CSC inhib inconclusive, MPTP block 78.7, Mdm2 MdmX PPI 58.6 | Mdm2-MdmX conf 47.1 | Full FLuc ctr 39.6 | MPTP counter 33.3
S=C(Nc1cc(Cl)cc(Cl)c1)NC1CCN(Cc2ccccc2)CC1	CSC inhib 75, MPTP block 54, Mdm2 MdmX PPI 95 | Mdm2-MdmX conf inactive | MPTP counter 89
COc1ccc(OC)c(NC(=O)c2ccc(NC(C)=O)cc2)c1	none
CCOC(=O)NC(NC(=S)Nc1ccccc1OC)C(Cl)(Cl)Cl (configuration not stated)	none (no result: Beta cell apopt)
O=S(=O)(NC1CC(NS(=O)(=O)OCC(Cl)(Cl)Cl)C2CCCCC12)OCC(Cl)(Cl)Cl (configuration not stated)	CSC inhib 83.4, MPTP block 69.8, Mdm2 MdmX PPI 77.0 | Mdm2-MdmX conf 69.6 | Full FLuc ctr 59.1 | MPTP counter 101.9
Cc1ccccc1-c1cc(C(=O)Nc2sc(C(=O)OC(C)C)c(C)c2C#N)c2ccccc2n1	CSC inhib 111, MPTP block 91, Mdm2 MdmX PPI 72 | Mdm2-MdmX conf 95 | Full FLuc ctr inactive | MPTP counter 79
O=C(Cc1ccc([N+](=O)[O-])cc1)Nc1cc(C(F)(F)F)cc(C(F)(F)F)c1	MPTP block 76.8, Mdm2 MdmX PPI 50.9 | Mdm2-MdmX conf 74.8 | Full FLuc ctr 62.9 | MPTP counter 97.9
CCC/C(C#Cc1ccsc1)=C1/c2ccccc2C(=O)N1c1ccccc1	none (no result: Calb FLC)
FC(F)(F)Sc1ccc(NC(=S)NCc2ccccc2)cc1	MPTP block 84.1, Mdm2 MdmX PPI 79.0 | Mdm2-MdmX conf inactive | MPTP counter 73.3
Cc1c(CC(=O)O)c(=O)oc2cc3occ(-c4ccccc4)c3cc12	none
COc1ccc(NC(=O)Cc2ccc(C)cc2)c([N+](=O)[O-])c1	none (no result: Mdm2 MdmX PPI)
COc1ccc(N2CCN(C(=O)c3cccc(Br)c3)CC2)c([N+](=O)[O-])c1	none
N#Cc1ccc(/C=C\c2nccc3c2[nH]c2ccccc23)cc1	MPTP block 92, Mdm2 MdmX PPI 51 | Mdm2-MdmX conf inactive | MPTP counter 67
CCCC[C@@H](CNC)NC[C@H](NCCCCC1CCCCC1)C(C)C	MPTP block 90.5, Mdm2 MdmX PPI 98.5 (no result: Beta cell apopt) | Mdm2-MdmX conf 43.1 | Full FLuc ctr 64.5 | MPTP counter inactive | MPTP abs DR 6.76 | MPTP cs DR inactive
O=C(Nc1ccccc1NC(=O)c1c(F)c(F)c(F)c(F)c1F)c1c(F)c(F)c(F)c(F)c1F	MPTP block 93.1, Mdm2 MdmX PPI 54.4 | Mdm2-MdmX conf inactive | Full FLuc ctr 40.5 | MPTP counter 94.8
COC(=O)c1sc(NC(=O)c2cc(-c3ccccc3)nc3ccccc23)c(C#N)c1C	MPTP block 66, Mdm2 MdmX PPI 95 | Mdm2-MdmX conf 92 | Full FLuc ctr inactive | MPTP counter 70
CC(=O)c1c(C)[nH]c(C(=O)Nc2cccc(C#N)c2)c1C	none
CCC1CCCCN1CCCNC(=O)C1CCN(Cc2nc(-c3ccc(Cl)cc3)oc2C)CC1 (configuration not stated)	MPTP block 61.2, Mdm2 MdmX PPI 98.3 | Mdm2-MdmX conf 96.5 | Full FLuc ctr 60.5 | MPTP counter inactive
COc1cc(CNCCc2ccc(S(N)(=O)=O)cc2)ccc1OCc1ccc(Cl)cc1	MPTP block 50.0, Mdm2 MdmX PPI 53.5 | Mdm2-MdmX conf 40.1 | Full FLuc ctr 68.6 | MPTP counter inactive | MPTP abs DR 3.86 | MPTP cs DR 14.7
COc1ccc(-c2nc(-c3ccc4c(c3)OCO4)[nH]c2-c2ccc(OC)cc2)cc1	MPTP block 69, Mdm2 MdmX PPI 67 (no result: CSC inhib) | Mdm2-MdmX conf inactive | MPTP counter 69
